ClpP mod – qHTS Assay for Activators of ClpP; ATP-dependent Clp protease proteolytic subunit (Bacillus subtilis (strain 168)), P80244; purified B. subtilis ClpP, FRET peptide cleavage, 20 min; Potency, µM (titrated, usually from 57.5 µM); 1.9% of 340,000 active; active = well fitted falling curve with a large enough effect; inconclusive = small, poorly fitted or top-dose-only effect; inactive = no such curve, though single readings can be large or run the other way; also: the source files actives as falling curves though it sought activators and does not explain the sign; nearly all actives have a fitted effect of over 65% in size
Target sequence (P80244 whole entry, looked up): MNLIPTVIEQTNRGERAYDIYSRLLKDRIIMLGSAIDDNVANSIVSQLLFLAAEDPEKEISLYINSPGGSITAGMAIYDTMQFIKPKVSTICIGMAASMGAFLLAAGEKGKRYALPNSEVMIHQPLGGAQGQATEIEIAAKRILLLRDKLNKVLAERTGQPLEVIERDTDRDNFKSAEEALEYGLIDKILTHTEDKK
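FRET quenching reversal measured ClpP activation: 10 microg/mL B. subtilis ClpP at pH 8 with the FRET-FV decapeptide, read at 430 nm after 320 nm excitation. The 20-min minus 0-min signal was scaled between DMSO/no-enzyme wells and ADEP (5.8 microM final).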
Mm-Cpn inhibitor – M. maripaludis TRiC chaperonin inhibition; 0.031% of 330,000 active; purified Mm-Cpn ATPase, ADP Transcreener TR-FRET; Potency, µM (titrated, usually from 76.9 µM), hits mostly inhibitors; AID 504842; also: nearly all actives have a fitted effect of over 80% in size
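TR-FRET (320 nm excitation; 590 and 665 nm emission) reports ADP made from 10 uM ATP by 25 nM enzyme; compounds were preincubated 10 min, reaction run 30 min, both at 37°C.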
Eya2 inh – inhibitors of human Eya2 phosphatase activity | 0.006% of 330,000 active | AID 488837 | recombinant Eya2, OMFP fluorescence dephosphorylation (OMFP is methylfluorescein phosphate) | Potency, µM (doses to about 76.9 µM), usual class: inhibitors
Target sequence (O00167 whole entry, looked up): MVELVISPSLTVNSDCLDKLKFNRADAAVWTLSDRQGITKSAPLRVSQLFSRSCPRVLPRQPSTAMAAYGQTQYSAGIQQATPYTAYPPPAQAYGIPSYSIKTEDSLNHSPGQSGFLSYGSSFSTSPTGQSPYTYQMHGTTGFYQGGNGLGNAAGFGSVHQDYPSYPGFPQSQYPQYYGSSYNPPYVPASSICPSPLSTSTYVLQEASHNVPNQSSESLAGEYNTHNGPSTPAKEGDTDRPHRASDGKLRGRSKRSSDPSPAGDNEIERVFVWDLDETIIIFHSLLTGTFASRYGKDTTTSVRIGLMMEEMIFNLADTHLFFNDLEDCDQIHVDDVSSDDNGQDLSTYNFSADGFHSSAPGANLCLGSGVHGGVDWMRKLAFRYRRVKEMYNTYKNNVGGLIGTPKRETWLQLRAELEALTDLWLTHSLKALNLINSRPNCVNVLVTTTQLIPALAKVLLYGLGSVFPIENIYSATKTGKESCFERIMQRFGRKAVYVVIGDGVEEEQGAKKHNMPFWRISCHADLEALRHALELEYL
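Eya2 protein (added as 0.2 uM solution) was preincubated with compound for 10 min at ambient temperature in 50 mM HEPES pH 7.5, 50 mM NaCl, 5 uM MgCl2, 0.05% BSA, 1 mM DTT. OMFP (added at 50 uM) then reacted 10 min; fluorescence read at 485/525 nm.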
USP2a inh – USP2a (human) protease inhibition | Potency, µM (top dose mostly 38.3 µM), usual class: inhibitors | O75604 | USP2 core, Ub-CHOP2 coupled fluorogenic reporter, 485/531 | 0.01% of 330,000 active
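Cell-free coupled assay: 10nM USP2 core preincubated 30min RT with compound in Tris-HCl pH 8.0/CaCl2/CHAPS buffer, then 25nM Ub-CHOP2 and 25nM reporter substrate; fluorescence (Ex 485/Em 531) read after 60min RT, normalized to NEM inhibition, concentration-response curves fitted.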
p53 reactivation – mutant p53 re-activation in reporter cells; H1299 p53-A138V BP100-luciferase reporter, luminescence, 24 h; Potency, µM (highest dose often 92.2 µM), usual class: activators; 0.063% of 320,000 active; AID 504706; also: nearly all actives have a fitted effect of over 45% in size
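p53-null H1299 cells stably carrying temperature-sensitive p53-A138V and a BP100-luciferase reporter were pinned with compounds (4-point, 1:5 series) and held 24 hrs at 37 deg C. Luminescence was read 10 min after detection reagent.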
a7 integrin act – integrin-mediated muscular dystrophy alleviation activation. alpha7betagal myoblasts, beta-gal FDG fluorescence, 48 h. Potency, µM (highest dose often 38.3 µM), actives largely listed as activators. 0.064% of 350,000 active; also: nearly all actives have a fitted effect of over 60% in size
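alpha7betagal+/- myoblasts (passage 13, 250/well) treated 48 h at 37C with compounds at 1:260 dilution of DMSO stock. Lysed, then beta-galactosidase activity read as FDG fluorescence (ex 480/em 540) after 30 min, with pre-read for autofluorescence.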
A number is an active result; [ ] = another dose, or the depositor's remark. This excerpt belongs to a sample that is enriched for hits. Unless noted, calls follow the shape of the dose curve; as a rule, active = well fitted curve in the direction sought with a large enough effect; inconclusive = small, poorly fitted or top-dose-only effect, or another doubt; inactive = no such curve, though single readings can be large; an effect the other way counts as inactive or inconclusive.

What do the screens show for `CC1C[C@@]2(NC(=O)NC2=O)C(C)CN1C` (some centres undefined)?
ClpP mod: inactive; Mm-Cpn inhibitor: inactive; Eya2 inh: inactive; USP2a inh: inactive; p53 reactivation: inactive; a7 integrin act: inactive

How did Cn1c(=O)c2c(nc(NCC3CCCO3)n2Cc2ccccc2)n(C)c1=O (centres undefined) do in these assays?
ClpP mod: 28.2µM; Mm-Cpn inhibitor: inactive; Eya2 inh: inactive; USP2a inh: inactive; p53 reactivation: inactive; a7 integrin act: inactive

Results for CCn1c(SCC(=O)N(C)CC(=O)Nc2cccc(OC)c2)nnc1-c1ccco1 ?
ClpP mod: 28µM; Mm-Cpn inhibitor: inactive; Eya2 inh: inactive; USP2a inh: inactive; p53 reactivation: inactive; a7 integrin act: inactive

What do the screens show for `O=C(O)c1ccc2c(ccc3nn(-c4ccc(/C=C/c5ccc(-n6nc7ccc8cc(C(=O)O)ccc8c7n6)cc5[S+](=O)([O-])[O-])c([S+](=O)([O-])[O-])c4)nc32)c1`?
ClpP mod: inactive

What do the screens show for `CCC(C)[C@H](NC(=O)OC(C)(C)C)C(=O)N/N=C/c1ccc2cc(OC)ccc2n1` (some centres undefined)?
ClpP mod: inconclusive; Mm-Cpn inhibitor: inactive; Eya2 inh: inactive; USP2a inh: inactive; p53 reactivation: inactive; a7 integrin act: inactive

How did Cc1cc(Nc2cccc(Cl)c2)nc2ccc(NC(=O)c3ccc(F)cc3Cl)cc12 do in these assays?
ClpP mod: 28.2µM

How did CCOc1ccc(S(=O)(=O)N2CCN(c3cccc(C(F)(F)F)c3)CC2)cc1OCC do in these assays?
ClpP mod: inactive

Results for C/C(=N\NC(=O)COc1ccccc1)c1cccs1 ?
ClpP mod: 25µM; Mm-Cpn inhibitor: inactive; Eya2 inh: inactive; USP2a inh: inactive; p53 reactivation: inconclusive; a7 integrin act: inactive

How did CC1CCCCN1c1cc2c(cc1F)c(=O)c(S(=O)(=O)c1ccccc1)cn2Cc1ccccc1 (centres undefined) do in these assays?
ClpP mod: 15.8µM

Results for CCOC(=O)c1cccc(NC(=O)c2cc3ccccn3n2)c1 ?
ClpP mod: inactive

Results for CCc1cccc2c(C(O)(c3c[nH]c4c(CC)cccc34)c3c[nH]c4c(CC)cccc34)c[nH]c12 ?
ClpP mod: inactive

Results for CCOC(=O)COc1ccc(F)cc1C(=O)c1ccn2nc(-c3ccc(Cl)cc3)cc2n1 ?
ClpP mod: inactive

Results for O=C(COC(=O)Cn1cc(C(F)(F)F)ccc1=O)Nc1ccccc1 ?
ClpP mod: inactive; Mm-Cpn inhibitor: inactive; Eya2 inh: inactive; USP2a inh: inactive; p53 reactivation: inactive; a7 integrin act: inactive

What do the screens show for `CCS(=O)(=O)Nc1c(C(=O)O)[nH]c2ccccc12`?
ClpP mod: 22.4µM; Mm-Cpn inhibitor: inactive; Eya2 inh: inactive; USP2a inh: inactive; p53 reactivation: inactive; a7 integrin act: inactive

What do the screens show for `COC(=O)Cc1c(C)c2ccc(OC(C)C)cc2oc1=O`?
ClpP mod: inactive; Mm-Cpn inhibitor: inactive; Eya2 inh: inactive; USP2a inh: inactive; p53 reactivation: inactive; a7 integrin act: inactive

Results for CCOc1ccc(C(=O)NC(C(=O)N2CCC2)C(C)C)cc1 (centres undefined) ?
ClpP mod: 28µM; Mm-Cpn inhibitor: inactive; Eya2 inh: inactive; USP2a inh: inactive; p53 reactivation: inactive; a7 integrin act: inactive

What do the screens show for `CCn1cc(C(=O)O)c(=O)c2cc(F)c(N3CCN(S(=O)(=O)c4ccc(NC(=O)OC)cc4)CC3)cc21`?
ClpP mod: 18µM; Mm-Cpn inhibitor: inactive; Eya2 inh: inactive; USP2a inh: inactive; p53 reactivation: inactive; a7 integrin act: inactive

What do the screens show for `CCn1cc(S(=O)(=O)c2ccc(OC)cc2)c(=O)c2cc(F)c(N3CCCCCC3)cc21`?
ClpP mod: inactive

How did CCOC(=O)c1c(C)[nH]c(C)c1C(=O)COC(=O)/C=C/c1cccc(F)c1 do in these assays?
ClpP mod: inactive; Mm-Cpn inhibitor: inactive; Eya2 inh: inactive; USP2a inh: inactive; p53 reactivation: inactive; a7 integrin act: inactive

Results for Cc1cc(Br)ccc1NC(=O)COC(=O)c1ccccc1OCC(N)=O ?
ClpP mod: inactive

What do the screens show for `O=C(Cn1cc(SCc2ccc(C(F)(F)F)cc2)c2ccccc21)N1CCCC1`?
ClpP mod: inactive

How did Nc1c(Br)cc(/C=C2\C=Cc3ccccc32)cc1Br do in these assays?
ClpP mod: inactive

How did Cc1ccc(OCCCC(=O)N2CCOCC2)cc1 do in these assays?
ClpP mod: 10µM; Mm-Cpn inhibitor: inactive; Eya2 inh: inactive; USP2a inh: inactive; p53 reactivation: inactive; a7 integrin act: inactive

What do the screens show for `CCN(CC)C(=O)Cn1c(=O)n(CC2CCC(C(=O)NC)CC2)c(=O)c2sccc21` (centres undefined)?
ClpP mod: inactive

How did COc1ccccc1-c1nc(-c2ccc(C)nc2OC)no1 do in these assays?
ClpP mod: 14µM; Mm-Cpn inhibitor: inactive; Eya2 inh: inactive; USP2a inh: inactive; p53 reactivation: inconclusive; a7 integrin act: inactive

How did NC(=S)Nc1cccc(-c2n[nH]c(=S)o2)c1 do in these assays?
Mm-Cpn inhibitor: inconclusive; Eya2 inh: inactive; USP2a inh: inactive; p53 reactivation: inactive; a7 integrin act: inconclusive

Results for CC1CN(C(=O)N2CCC(C(=O)N3CCN(c4ccccc4)CC3)CC2)c2cc(Cl)ccc2O1 (centres undefined) ?
ClpP mod: inactive

Results for Cc1cccc(C(=O)Nc2cc3nn(-c4ccc(C(C)C)cc4)nc3cc2C)c1 ?
ClpP mod: 10µM

What do the screens show for `CCC(C)NC(=O)CSc1nnc(-c2cc(-c3cccs3)nc3ccccc23)o1` (centres undefined)?
ClpP mod: 25.1µM; Mm-Cpn inhibitor: inactive; Eya2 inh: inactive; USP2a inh: inactive; p53 reactivation: inactive; a7 integrin act: inactive

What do the screens show for `CCCn1c(N)c(N(CCOC)C(=O)c2cc3c(s2)CCC(CC)C3)c(=O)[nH]c1=O` (centres undefined)?
ClpP mod: 13µM; Mm-Cpn inhibitor: inactive; Eya2 inh: inactive; USP2a inh: inactive; p53 reactivation: inactive; a7 integrin act: inactive

How did COc1ccc(N(Cc2cc3cc(OC)ccc3[nH]c2=O)C(=O)C2CCCO2)cc1 (centres undefined) do in these assays?
ClpP mod: 18µM; Mm-Cpn inhibitor: inactive; Eya2 inh: inactive; USP2a inh: inactive; p53 reactivation: inactive; a7 integrin act: inactive

How did COc1ccc(N2CCN(CCNC(=O)Nc3cccc(C)c3C)CC2)cc1 do in these assays?
ClpP mod: inactive; Mm-Cpn inhibitor: inactive; Eya2 inh: inactive; USP2a inh: inactive; p53 reactivation: inactive; a7 integrin act: inactive

What do the screens show for `O=C(CSc1ccc(-c2nc3ccccc3[nH]2)cn1)N1CCN(C(=O)c2ccco2)CC1`?
ClpP mod: 32µM; Mm-Cpn inhibitor: inactive; Eya2 inh: inactive; USP2a inh: inactive; p53 reactivation: inconclusive; a7 integrin act: inactive[7.66 µM]

Compound activity from PubChem BioAssay.
